Measured values from the supplement of paper PMC11732987, “Enantioselective OTUD7B fragment discovery through chemoproteomics screening and high-throughput optimisation” (Communications Chemistry, 2025).

Experiments:
Assay in all cases: log2 ratio of Biotin-Ahx-Ub-VS probe labelling (fragment/DMSO); higher = less target engagement (more negative = stronger competition), active = hit call of the paper (q ≤ 0.05, log2 ratio ≤ -1)
Conditions in all cases: compound concentration: 200 uM; treatment time: 3 h
[1] = molecular target: USP34 (UniProt Q70CQ2)
Sequence of USP34 (Q70CQ2 whole entry, the tested form may be a part): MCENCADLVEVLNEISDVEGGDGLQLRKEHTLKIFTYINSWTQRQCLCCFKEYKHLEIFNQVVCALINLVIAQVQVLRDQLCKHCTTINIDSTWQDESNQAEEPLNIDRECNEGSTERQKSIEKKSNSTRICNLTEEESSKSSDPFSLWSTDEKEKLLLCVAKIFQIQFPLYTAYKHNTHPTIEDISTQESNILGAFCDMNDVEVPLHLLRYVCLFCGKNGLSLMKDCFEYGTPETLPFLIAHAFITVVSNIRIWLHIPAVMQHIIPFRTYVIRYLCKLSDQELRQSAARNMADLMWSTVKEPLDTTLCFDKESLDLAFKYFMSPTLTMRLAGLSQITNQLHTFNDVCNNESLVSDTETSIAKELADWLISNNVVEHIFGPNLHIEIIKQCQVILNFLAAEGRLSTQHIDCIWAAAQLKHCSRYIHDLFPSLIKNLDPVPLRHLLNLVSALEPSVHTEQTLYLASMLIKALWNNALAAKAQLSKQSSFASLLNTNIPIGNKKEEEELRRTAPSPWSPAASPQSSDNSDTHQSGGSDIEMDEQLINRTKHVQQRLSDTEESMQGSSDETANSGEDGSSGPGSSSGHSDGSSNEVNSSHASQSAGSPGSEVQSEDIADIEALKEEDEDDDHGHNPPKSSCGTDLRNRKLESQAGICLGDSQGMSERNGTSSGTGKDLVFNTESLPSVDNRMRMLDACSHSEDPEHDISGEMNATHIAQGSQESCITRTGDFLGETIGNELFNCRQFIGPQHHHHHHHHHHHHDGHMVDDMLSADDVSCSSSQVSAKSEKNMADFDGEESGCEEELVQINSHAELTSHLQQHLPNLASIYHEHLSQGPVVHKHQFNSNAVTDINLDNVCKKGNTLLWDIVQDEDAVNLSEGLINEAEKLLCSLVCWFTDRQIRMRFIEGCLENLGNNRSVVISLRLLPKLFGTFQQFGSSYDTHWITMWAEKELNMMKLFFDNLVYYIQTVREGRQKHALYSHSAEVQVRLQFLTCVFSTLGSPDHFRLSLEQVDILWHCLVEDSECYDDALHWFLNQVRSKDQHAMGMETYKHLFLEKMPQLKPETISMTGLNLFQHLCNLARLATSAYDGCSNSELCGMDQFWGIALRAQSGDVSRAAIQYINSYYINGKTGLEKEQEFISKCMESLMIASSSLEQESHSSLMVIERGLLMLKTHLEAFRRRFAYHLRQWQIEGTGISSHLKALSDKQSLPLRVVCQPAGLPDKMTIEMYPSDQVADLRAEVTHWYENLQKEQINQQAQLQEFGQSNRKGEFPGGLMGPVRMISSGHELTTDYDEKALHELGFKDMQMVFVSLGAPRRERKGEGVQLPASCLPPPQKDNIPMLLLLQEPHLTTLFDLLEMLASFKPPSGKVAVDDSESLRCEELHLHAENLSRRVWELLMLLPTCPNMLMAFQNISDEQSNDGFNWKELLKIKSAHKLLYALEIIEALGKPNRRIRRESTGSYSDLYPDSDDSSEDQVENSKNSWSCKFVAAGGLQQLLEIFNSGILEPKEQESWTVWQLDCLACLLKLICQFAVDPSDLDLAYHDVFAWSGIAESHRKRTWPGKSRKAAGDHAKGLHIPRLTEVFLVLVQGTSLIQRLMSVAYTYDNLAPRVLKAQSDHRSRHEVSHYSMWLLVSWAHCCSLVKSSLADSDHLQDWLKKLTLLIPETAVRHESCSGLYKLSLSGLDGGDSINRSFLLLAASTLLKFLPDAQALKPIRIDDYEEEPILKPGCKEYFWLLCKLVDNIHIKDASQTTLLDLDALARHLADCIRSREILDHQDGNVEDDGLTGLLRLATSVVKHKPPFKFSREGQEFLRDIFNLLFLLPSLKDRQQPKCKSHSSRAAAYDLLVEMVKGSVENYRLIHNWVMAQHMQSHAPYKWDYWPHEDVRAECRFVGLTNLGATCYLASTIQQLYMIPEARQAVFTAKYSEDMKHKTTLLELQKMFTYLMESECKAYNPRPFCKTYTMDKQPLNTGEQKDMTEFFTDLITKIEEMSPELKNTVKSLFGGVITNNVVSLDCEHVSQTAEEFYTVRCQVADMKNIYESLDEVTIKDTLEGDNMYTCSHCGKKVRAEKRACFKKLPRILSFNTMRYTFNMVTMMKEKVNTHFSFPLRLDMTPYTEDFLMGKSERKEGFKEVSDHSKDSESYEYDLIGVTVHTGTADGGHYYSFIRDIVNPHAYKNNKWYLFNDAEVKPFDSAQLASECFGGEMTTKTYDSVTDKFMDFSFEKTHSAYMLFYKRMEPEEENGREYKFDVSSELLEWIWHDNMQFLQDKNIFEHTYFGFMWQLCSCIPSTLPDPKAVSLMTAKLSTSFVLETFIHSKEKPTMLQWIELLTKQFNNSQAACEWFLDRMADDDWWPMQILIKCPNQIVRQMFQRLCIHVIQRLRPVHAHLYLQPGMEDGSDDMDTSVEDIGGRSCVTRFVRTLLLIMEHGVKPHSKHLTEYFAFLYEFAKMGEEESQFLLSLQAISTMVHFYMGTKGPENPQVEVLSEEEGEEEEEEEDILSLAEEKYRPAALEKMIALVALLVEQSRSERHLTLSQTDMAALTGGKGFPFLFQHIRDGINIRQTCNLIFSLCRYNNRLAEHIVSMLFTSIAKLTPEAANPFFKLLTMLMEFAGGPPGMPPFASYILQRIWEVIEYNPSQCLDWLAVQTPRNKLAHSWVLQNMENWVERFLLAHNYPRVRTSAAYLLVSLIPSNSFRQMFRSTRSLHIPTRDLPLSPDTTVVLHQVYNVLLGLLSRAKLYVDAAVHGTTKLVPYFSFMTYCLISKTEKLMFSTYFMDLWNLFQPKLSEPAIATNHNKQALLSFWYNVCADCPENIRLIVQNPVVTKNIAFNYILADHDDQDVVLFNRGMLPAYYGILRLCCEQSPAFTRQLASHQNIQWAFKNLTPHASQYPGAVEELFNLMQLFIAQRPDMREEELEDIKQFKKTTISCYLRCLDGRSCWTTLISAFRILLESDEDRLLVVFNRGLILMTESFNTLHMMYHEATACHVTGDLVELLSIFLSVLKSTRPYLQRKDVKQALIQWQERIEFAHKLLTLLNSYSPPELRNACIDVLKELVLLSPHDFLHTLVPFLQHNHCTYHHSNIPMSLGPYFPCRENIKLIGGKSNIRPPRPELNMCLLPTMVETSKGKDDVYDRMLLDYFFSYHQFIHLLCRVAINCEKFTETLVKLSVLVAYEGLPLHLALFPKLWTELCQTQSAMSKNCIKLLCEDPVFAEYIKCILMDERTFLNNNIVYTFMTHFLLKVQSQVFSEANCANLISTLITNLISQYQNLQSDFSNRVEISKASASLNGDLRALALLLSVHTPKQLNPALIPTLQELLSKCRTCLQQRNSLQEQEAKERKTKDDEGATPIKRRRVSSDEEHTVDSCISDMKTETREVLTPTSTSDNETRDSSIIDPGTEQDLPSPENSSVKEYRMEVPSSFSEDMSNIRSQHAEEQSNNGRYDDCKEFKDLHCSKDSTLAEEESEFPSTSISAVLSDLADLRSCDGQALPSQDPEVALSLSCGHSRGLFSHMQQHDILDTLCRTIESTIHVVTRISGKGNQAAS
In short: (§1)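 HEK293T lysate, 495 µg per sample in Tris/CHAPS/IGEPAL buffer with protease inhibitors, was treated in triplicate with fragment at 200 µM or vehicle for 3 h and then with Biotin-Ahx-Ub-VS at 0.5 µM final for 1 h. Labelled DUBs were NeutrAvidin-enriched, digested with LysC and trypsin, and run by diaPASEF LC-MS/MS. Spectronaut label-free quantities were global-median-normalised, and values are average log2 fragment/vehicle ratios by unpaired t-test on proteins with ≥2 unique peptides.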

[2] = molecular target: T1, USP36 (UniProt Q9P275)
T1 sequence (whole entry): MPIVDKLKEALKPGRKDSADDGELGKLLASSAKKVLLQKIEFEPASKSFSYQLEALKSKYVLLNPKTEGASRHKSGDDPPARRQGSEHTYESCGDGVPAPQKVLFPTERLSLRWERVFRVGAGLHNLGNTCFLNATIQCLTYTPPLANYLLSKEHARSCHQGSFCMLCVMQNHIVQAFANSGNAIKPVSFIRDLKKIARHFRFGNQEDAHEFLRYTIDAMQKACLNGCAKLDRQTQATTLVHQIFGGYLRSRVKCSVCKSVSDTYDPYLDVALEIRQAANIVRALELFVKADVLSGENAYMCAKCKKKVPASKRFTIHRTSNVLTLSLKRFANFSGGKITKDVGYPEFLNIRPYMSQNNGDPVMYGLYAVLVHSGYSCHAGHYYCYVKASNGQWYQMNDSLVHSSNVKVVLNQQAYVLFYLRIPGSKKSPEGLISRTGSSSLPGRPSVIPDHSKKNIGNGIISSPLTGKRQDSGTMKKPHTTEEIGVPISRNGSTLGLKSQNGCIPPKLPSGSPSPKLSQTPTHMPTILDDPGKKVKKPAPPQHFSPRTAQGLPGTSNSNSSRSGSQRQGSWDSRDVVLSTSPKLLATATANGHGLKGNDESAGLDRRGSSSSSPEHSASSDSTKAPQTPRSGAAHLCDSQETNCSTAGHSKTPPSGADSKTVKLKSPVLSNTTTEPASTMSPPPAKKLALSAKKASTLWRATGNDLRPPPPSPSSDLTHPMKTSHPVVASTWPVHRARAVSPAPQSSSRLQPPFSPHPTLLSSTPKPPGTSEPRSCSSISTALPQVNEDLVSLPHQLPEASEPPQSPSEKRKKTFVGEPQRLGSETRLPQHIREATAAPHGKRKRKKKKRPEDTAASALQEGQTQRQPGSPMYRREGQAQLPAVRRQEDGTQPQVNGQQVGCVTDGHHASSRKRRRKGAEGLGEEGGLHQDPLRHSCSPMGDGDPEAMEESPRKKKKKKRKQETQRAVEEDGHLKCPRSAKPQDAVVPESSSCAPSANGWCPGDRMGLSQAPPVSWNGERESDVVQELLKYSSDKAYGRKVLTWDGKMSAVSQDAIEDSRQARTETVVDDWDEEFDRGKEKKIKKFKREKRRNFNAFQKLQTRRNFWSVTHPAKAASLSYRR
In short: as §1

[3] = molecular target: T2, USP38 (UniProt Q8NB14)
T2 sequence (whole entry): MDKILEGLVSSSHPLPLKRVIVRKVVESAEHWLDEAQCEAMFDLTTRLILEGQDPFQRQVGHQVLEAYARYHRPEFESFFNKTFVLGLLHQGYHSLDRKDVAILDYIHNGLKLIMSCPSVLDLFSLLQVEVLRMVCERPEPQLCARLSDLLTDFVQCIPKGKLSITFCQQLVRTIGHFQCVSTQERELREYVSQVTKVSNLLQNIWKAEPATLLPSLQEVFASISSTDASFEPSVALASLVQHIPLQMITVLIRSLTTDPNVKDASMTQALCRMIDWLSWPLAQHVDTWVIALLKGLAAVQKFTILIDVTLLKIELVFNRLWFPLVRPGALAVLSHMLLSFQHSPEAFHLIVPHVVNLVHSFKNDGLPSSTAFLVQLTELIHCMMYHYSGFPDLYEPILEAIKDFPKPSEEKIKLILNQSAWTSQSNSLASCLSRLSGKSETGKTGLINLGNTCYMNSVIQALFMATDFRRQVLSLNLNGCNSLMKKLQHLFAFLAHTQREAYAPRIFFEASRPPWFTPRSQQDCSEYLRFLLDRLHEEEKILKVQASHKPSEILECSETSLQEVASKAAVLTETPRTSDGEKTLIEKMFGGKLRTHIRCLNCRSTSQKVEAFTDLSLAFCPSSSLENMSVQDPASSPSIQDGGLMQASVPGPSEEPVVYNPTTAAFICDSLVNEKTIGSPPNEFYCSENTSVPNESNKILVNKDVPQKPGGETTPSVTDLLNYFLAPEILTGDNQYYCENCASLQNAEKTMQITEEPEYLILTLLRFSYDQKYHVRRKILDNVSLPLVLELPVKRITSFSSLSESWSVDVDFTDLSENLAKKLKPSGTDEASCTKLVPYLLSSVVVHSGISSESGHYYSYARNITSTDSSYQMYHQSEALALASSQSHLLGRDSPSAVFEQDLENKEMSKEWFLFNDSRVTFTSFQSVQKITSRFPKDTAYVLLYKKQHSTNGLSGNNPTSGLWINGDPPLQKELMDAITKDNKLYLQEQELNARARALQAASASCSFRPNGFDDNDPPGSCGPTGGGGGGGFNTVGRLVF
In short: as §1

[4] = molecular target: T3, USP39 (UniProt Q53GS9)
T3 sequence (whole entry): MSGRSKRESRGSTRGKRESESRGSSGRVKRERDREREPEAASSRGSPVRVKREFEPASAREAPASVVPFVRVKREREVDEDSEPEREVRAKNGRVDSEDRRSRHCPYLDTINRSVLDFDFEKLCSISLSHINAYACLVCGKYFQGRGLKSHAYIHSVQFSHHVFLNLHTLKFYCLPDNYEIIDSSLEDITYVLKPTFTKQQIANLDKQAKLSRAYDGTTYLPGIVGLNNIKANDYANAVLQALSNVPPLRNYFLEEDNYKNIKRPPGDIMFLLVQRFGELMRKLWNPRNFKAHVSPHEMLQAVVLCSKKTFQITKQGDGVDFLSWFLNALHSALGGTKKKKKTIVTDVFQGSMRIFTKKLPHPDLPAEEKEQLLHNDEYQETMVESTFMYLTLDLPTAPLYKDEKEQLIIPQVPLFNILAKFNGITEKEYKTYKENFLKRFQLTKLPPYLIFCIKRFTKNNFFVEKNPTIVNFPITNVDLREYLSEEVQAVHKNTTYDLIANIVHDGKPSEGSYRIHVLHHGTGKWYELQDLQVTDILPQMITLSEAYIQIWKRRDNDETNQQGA
In short: as §1

[5] = molecular target: T4, USP4 (UniProt Q13107)
T4 sequence (whole entry): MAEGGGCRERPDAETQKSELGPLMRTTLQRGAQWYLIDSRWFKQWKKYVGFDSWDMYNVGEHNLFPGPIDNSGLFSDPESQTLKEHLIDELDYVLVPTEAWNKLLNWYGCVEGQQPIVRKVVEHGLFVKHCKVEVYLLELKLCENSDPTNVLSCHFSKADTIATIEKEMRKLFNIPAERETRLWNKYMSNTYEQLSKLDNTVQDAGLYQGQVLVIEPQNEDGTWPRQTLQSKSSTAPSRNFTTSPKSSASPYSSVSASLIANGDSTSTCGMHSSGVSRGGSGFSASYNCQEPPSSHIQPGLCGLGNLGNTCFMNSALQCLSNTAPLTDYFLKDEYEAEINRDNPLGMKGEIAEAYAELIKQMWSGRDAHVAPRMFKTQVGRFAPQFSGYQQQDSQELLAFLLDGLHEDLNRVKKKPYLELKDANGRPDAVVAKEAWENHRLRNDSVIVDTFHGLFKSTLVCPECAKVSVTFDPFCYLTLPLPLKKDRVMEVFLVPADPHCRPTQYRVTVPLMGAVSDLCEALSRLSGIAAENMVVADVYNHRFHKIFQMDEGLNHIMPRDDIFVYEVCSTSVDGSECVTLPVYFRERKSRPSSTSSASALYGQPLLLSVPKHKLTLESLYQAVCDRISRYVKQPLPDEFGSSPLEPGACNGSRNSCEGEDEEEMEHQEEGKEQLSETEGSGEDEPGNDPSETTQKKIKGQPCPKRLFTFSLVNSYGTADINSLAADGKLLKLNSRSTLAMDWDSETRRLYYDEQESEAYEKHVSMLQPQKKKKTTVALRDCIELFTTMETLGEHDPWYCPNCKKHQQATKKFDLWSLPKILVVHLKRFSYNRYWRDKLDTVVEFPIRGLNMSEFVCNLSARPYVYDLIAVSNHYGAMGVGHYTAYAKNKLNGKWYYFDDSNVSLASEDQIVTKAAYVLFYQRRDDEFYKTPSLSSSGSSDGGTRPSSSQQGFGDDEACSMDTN
In short: as §1

Measured: log2 ratio of Biotin-Ahx-Ub-VS probe labelling

CC1(NC(=O)CCl)CCS(=O)(=O)C1 (stereo not given)
inactive: [1] -0.257 | [2] -0.302 | [3] -0.653 | [4] -0.0411 | [5] -0.424
